Laboratory results reported in ChEMBL document CHEMBL1157539, “Thousands of chemical starting points for antimalarial lead identification” (Nature, 2010).

How the values were obtained:
Assay type in all cases: functional
Plasmodium falciparum [1] = assay: GSK_TCMDC: Inhibition of Plasmodium falciparum 3D7 in whole red blood cells, using parasite LDH activity as an index of growth. Test compounds present at 2uM
Plasmodium falciparum [2] = assay: GSK_TCMDC: Inhibition of Plasmodium falciparum Dd2 in whole red blood cells, using parasite LDH activity as an index of growth. Test compounds present at 2uM
HepG2 = assay: GSK_TCMDC: Percent inhibition of human HepG2 cell line. Test compounds present at 10uM.

Compound	Inhibition (Plasmodium falciparum [1]) [%]	Inhibition (Plasmodium falciparum [2]) [%]	Inhibition (HepG2) [%]
CO/C(=C\C=C\c1cc2cc(Cl)c(Cl)cc2[nH]1)C(=O)NCCCN1CCN(c2cccc(Cl)c2)CC1	100	77	58
CC(C)(C)OC(=O)N1CCC(C2CCN(C(=O)OC(C)(C)C)CC2)CC1	86	28	0
Cc1sc2ncnc(Sc3nnc(N)s3)c2c1C	100	100	9
Cc1cc(C)c2ncc(C(=O)O)c(O)c2c1	93	60	0
CCn1c(-c2nonc2N)nc2c(-c3ccccc3)ncc(OCCCNCCCN3CCOCC3)c21.O=C(O)C(F)(F)F	100	91	28
C=CCC(C(=O)Nc1ccnc2ccc(OC)cc12)C1CCN(CCCCCCC)CC1 (stereo not drawn)	86	84	20
CNC(=O)/C=C/c1cc(NC(=O)Nc2cc(C)nc3c(F)cccc23)ccc1OC	98	70	0
O=C(NC1CCCc2ccccc21)[C@@H]1CCCN1C(=O)c1ccc(O)c(-c2ccc(Cl)c(Cl)c2)c1 (stereo partly drawn)	99	99	0
O=C(NCC1CCN(Cc2cccc(C(F)(F)F)c2)C1)c1cc(-c2cccc(C(F)(F)F)c2)cs1.O=C(O)C(F)(F)F (stereo not drawn)	100	74	35
CCOC(=O)c1ccc(NC(=O)Nc2cccc(-c3ccc(-c4nc5cc(F)ccc5[nH]4)cc3)c2)cc1	100	97	40
O=C(NCCNc1ccnc(NCc2ccc(F)cc2)n1)c1cc2ccccc2s1	99	17	6
Cc1ccc(CNC(=O)c2ccc(CN3CCCN(Cc4ccsc4)CC3)cc2)cc1.O=C(O)C(F)(F)F	93	0	16
Cc1cccc2nc(-c3cccc(-c4ccc(NC(=O)COC(C)C)cc4)c3)[nH]c12	82	11	0
CCOc1cc(C(C)C)ccc1C1CCN(CCCCNC(=O)c2ccc(NC(=O)c3ccc(Cl)cc3)cc2)CC1	100	98	32
Nc1nc(N)c2c(ccc3c2ncn3Cc2ccccc2)n1	96	96	71
N=c1ccn(CC(=NO)c2ccc(Cl)c(Cl)c2)cc1	87	81	23

Compound	Inhibition (Plasmodium falciparum [1]) [%]	Inhibition (Plasmodium falciparum [2]) [%]	Inhibition (HepG2) [%]
O=C(Nc1ccc(Cn2ncc(N3CCCNCC3)c(Cl)c2=O)cc1)Nc1cccc(SC(F)(F)F)c1.O=C(O)C(F)(F)F	92	33	12
CC(Oc1ccc(C(=O)c2ccc(F)cc2)cc1)C(=O)N1CCc2ccccc21 (stereo not drawn)	95	95	9
C=CCN1C(=O)C(=Cc2cc(Br)ccc2O)SC1=Nc1ccccc1	96	55	0
O=c1c2ccc(F)cc2sn1-c1ccc(Cl)cc1	98	11	8
Cl.O=c1cc(NCCCNCc2csc(Br)c2Sc2ccc(Cl)cc2)[nH]c2ccccc12	95	83	5
COc1ccc(-c2cc(-c3ccc(S(C)(=O)=O)cc3)cnc2N)cn1	94	99	5
O=C(/C=C/c1ccc(F)c(Br)c1)NCCCCCN1CCC(c2c[nH]c3ccccc23)CC1	92	10	39
Cc1sc(C)c(CNCCCNc2cc(=O)c3ccccc3[nH]2)c1Br.Cl	93	15	0
COc1ccc(-c2cnc3ccc(NC4CCC(O)CC4)nn23)cn1 (stereo not drawn)	98	73	54
CC(=O)Nc1nc(C(=O)Nc2cccc(-c3ccc(-c4nc5cc(F)ccc5[nH]4)cc3)c2)cs1	100	32	54
CC(=O)Nc1ccc(OCCN(Cc2ccccc2C(F)(F)F)c2ccc(C#N)c(C(F)(F)F)c2)c(Cl)c1	98	78	0
N=c1[nH]c2cccc3ccc4cccc1c4c32	100	69	26
O=C(O)C(F)(F)F.c1cc(-c2ccc(CNCCc3ccncc3)cc2)cc(-c2nc3ccccc3[nH]2)c1	100	99	41
CN(C)CCOc1ccc(-c2cc(-c3ccnc(N)n3)c(-c3ccc(Cl)c(O)c3)o2)cc1	100	91	14
COCCN1CCC(N(Cc2ccc(-c3ccc(OC(F)(F)F)cc3)cc2)C(=O)Cn2c(CCc3cccc(F)c3F)cc(=O)c3ccccc32)CC1.O=C(O)C(O)C(O)C(=O)O	96	92	100
